The subject of test [1] is TRPC4 beta (transient receptor potential cation channel C4), mouse. The experiment in a line: activators of mouse TRPC4 channel, confirmation, cell-based, Fluo4 calcium, HEK293 TRPC4beta/mu-opioid, duplicates, 10 µM (AID 2426;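 active means fluorescence ratio normalized to control raised more than 50% in primary screen plus both repeat runs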). The conditions noted are these: Fluo4 calcium fluorescence, at 10 µM; stronger effect = higher value.
For test [2], the system named is transient receptor potential cation channel C4 beta (TRPC4), mouse. In words: activators of mouse TRPC4 channel, confirmation, cell-based, second round, Fluo4, HEK293 TRPC4beta/mu-opioid, 1 µM (AID 2461;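 active means primary screen active and over 50% activation in each of two duplicate runs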). The conditions noted are these: Fluo4 calcium fluorescence, at 1 µM; stronger effect = higher value.
For test [3], the system named is TRPC4 (transient receptor potential cation channel C4 beta), mouse. The experiment in a line: positive allosteric modulators of mouse TRPC4, confirmation, cell-based, second round, Fluo-4, HEK293 TRPC4beta/mu-opioid, 1 µM (AID 2554;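 active means primary screen hit whose fluorescence ratio, in both repeats, exceeds the weak agonist control mean by 3 SD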). The conditions noted are these: DAMGO EC20, Fluo-4 calcium flux, at 1 µM; stronger effect = higher value. For orientation: Calcium flux is commonly read through the fluorescence of an indicator in the cells.

Test [4] relates to TRPC4 beta (transient receptor potential cation channel C4), mouse. In words: positive allosteric modulators of mouse TRPC4, confirmation, cell-based, Fluo-4, HEK293 TRPC4beta/mu-opioid (AID 2555;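 active means primary screen hit whose calcium fluorescence ratio, in both repeats, exceeds the weak agonist control mean by 3 SD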). To be noted: DAMGO EC20, Fluo-4 calcium flux, at 10 µM; stronger effect = higher value.
Test [5] concerns the target Short transient receptor potential channel 4 (Mus musculus) (UniProt Q9QUQ5). In words: inhibitors of mouse TRPC4 channel, confirmation, cell-based, Fluo4, HEK293 TRPC4beta/mu-opioid (AID 2636;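 active means calcium signal cut by more than 3 SD below the full-agonist control yet still positive, in both repeats and the earlier primary screen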). The conditions noted are these: DAMGO, Fluo4 calcium flux, at 10 µM; stronger effect = higher value.
Test [6] shares this target. The experiment in a line: inhibitors of mouse TRPC4 channel, confirmation, cell-based, second round, Fluo4, HEK293 TRPC4beta/mu-opioid, 1 µM (AID 2637;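 active means calcium signal ratio cut to more than 3 SD under the fully stimulated control mean yet still positive, in both repeats and the primary screen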). The conditions noted are these: Fluo4 calcium flux, DAMGO, at 1 µM; stronger effect = higher value.
Test [7] shares this target. The experiment in a line: mouse TRPC4 channel activators, dose response, cell-based, HEK293 TRPC4/mu-opioid, Fluo-4 calcium (AID 434937;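 active means primary screen activator hit with a dose response curve and TRPC4 channel activation at any tested dose; inactive means no activation, no dose response, or not a primary hit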).
For test [8] the target is unchanged. In words: TRPC4 positive allosteric modulators, dose response, cell-based, HEK293 TRPC4/mu-opioid, Fluo-4 calcium, EC20 DAMGO (AID 434941;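 active means earlier screen potentiator hit that boosts the TRPC4 ion channel at some dose, with a dose response; inactive means no potentiation, no dose response, or not a prior hit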;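 further: calcium entry triggered by an EC20 dose of DAMGO at the co-expressed mu-opioid receptor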).
The target is the same in test [9]. In words: mouse TRPC4 channel inhibitors, dose response, cell-based, HEK293 TRPC4/mu-opioid, Fluo-4 calcium (AID 434942;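 active means primary screen inhibitor hit that blocks the TRPC4 channel at some tested dose, yielding a dose curve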).
Test [10] has as its target Short transient receptor potential channel 6 (Mus musculus) (UniProt Q61143). The experiment in a line: inhibition of mouse TRPC6 channel, confirmation, selectivity assay for TRPC4 inhibitor project, cell-based, HEK293, membrane potential dye, duplicate (AID 434948;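 active means active in primary screen and both duplicates, each dropping signal beyond three positive-control SD with fluorescence still positive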). To be noted: HEK293 TRPC6, membrane potential dye fluorescence, at 10 µM, stimulated with maximal-effect acetylcholine; stronger effect = higher value.

Test [11] has the same target. The experiment in a line: activation of mouse TRPC6 channel, confirmation, selectivity assay for TRPC4 activator project, cell-based, HEK293, membrane potential dye, duplicate (AID 434950). The conditions noted are these: HEK293 TRPC6, membrane potential fluorescence, at 10 µM; stronger effect = higher value.
The target is the same in test [12]. In words: TRPC6 potentiation by TRPC4 potentiator hits, confirmation, selectivity assay for TRPC4 potentiator project, HEK293 cells, membrane potential dye, duplicate (AID 434952;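 active means compound raising the membrane signal above positive-control mean plus 3 SD in both repeats, and a primary screen hit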). The conditions noted are these: HEK293 TRPC6, membrane potential dye fluorescence, at 10 µM, maximal acetylcholine added after compound; stronger effect = higher value.
For test [13], the target named is Short transient receptor potential channel 4 (Mus musculus) (UniProt Q9QUQ5). In words: calcium flux activators in TRPC4/5HT1a cells, counter-screen for TRPC4 activator project, cell-based, second counter screen, HEK293 TRPC4/5HT1a, Fluo-4 (AID 434977;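 active means calcium signal rise above buffer-control mean plus 5 SD in both duplicates, and also a hit in the primary screen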). To be noted: Fluo-4 calcium flux, at 10 µM; stronger effect = higher value.
Test [14] can be described thus: calcium flux inhibitors in TRPC4/5HT1a cells, confirmation, counter-screen for TRPC4 inhibitor project, cell-based, second counter screen, HEK293 TRPC4/5HT1a, Fluo-4 (AID 434978;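 active means primary screen active whose calcium signal fell more than 3 SD beyond the full-serotonin control mean in both duplicate plates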;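 further: serotonin given first at submaximal then at maximal dose after compound preincubation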). To be noted: Fluo-4 calcium flux, at 10 µM, serotonin added to trigger calcium flux; stronger effect = higher value.
Test [15] deals with TRPC4 (mouse), co-expressed with 5HT1a in HEK293. The experiment in a line: calcium flux potentiators in TRPC4/5HT1a cells, confirmation, counter-screen for TRPC4 potentiator project, cell-based, second counter screen, HEK293 TRPC4/5HT1a, Fluo-4 (AID 434979;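 active means signal rise over 3 SD above mean of control wells given weak agonist, in both repeats and first screen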). To be noted: Fluo-4 calcium flux, at 10 µM, serotonin added at its EC20 dose; stronger effect = higher value.
Test [16] is described as follows: calcium flux activation in mu-opioid HEK293 cells, confirmation, counter-screen for TRPC4 activator project, cell-based, HEK293 mu-opioid receptor line (AID 449723;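 active means hit in primary screen, with calcium signal over 5 SD above buffer well mean in both duplicates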;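 further: counter screen cells carry the mu-opioid receptor alone and lack TRPC4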). To be noted: Fluo-4 calcium fluorescence, at 10 µM; stronger effect = higher value.
A short description of test [17]: calcium flux enhancement in mu-opioid HEK293 cells, confirmation, counter-screen for TRPC4 allosteric potentiator project, cell-based, HEK293 mu-opioid receptor line (AID 449724;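 active means calcium signal rise more than 3 SD above the low-dose agonist control mean, in both duplicate plates and the primary screen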;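 further: HEK293 cells carrying mu-opioid receptor only with no TRPC4 channel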). To be noted: Fluo-4 calcium flux, at 10 µM, compound added before EC20 DAMGO stimulus; stronger effect = higher value.
The nature of test [18]: thallium flux activation in parental CHO cells, counter-screen for KCNQ1 potentiator project (AID 493006;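 active means duplicate-averaged activation above buffer control mean plus 5 SD of those controls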;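 on activation: fluorescence ratio of max minus min over baseline after K+ and Tl+ depolarization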). To be noted: parental CHO-K1 cells, FluxOR thallium flux, at 10 µM; stronger effect = higher value.
Test [19] deals with Potassium voltage-gated channel subfamily KQT member 1 (Homo sapiens) (UniProt P51787). In words: KCNQ1 potassium channel potentiators, confirmation, FluxOR thallium flux, CHO cells, duplicates (AID 493007;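 active means potentiation averaged over duplicate wells exceeding buffer-only control mean by more than 3 SD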;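 on outcome: cells depolarized by a potassium plus thallium sulfate stimulus after compound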;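 on potentiation: 0% = buffer-only wells and 100% = R-L3 activator control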). The conditions noted are these: KCNQ1 cell line, FluxOR thallium flux fluorescence, at 10 µM; stronger effect = higher value, % of reference activator effect, buffer zero.
Test [20] deals with Potassium voltage-gated channel subfamily KQT member 2 (Rattus norvegicus) (UniProt O88943). The experiment in a line: rat KCNQ2 channel potentiation, selectivity assay for KCNQ1 potentiator project, KCNQ2-CHO-K1 cells (AID 493009;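 active means mean duplicate potentiation above the buffer control mean plus 5 SD of buffer wells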;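 further: assay conditions were tuned for KCNQ1 rather than KCNQ2 modulators; signal is max minus min fluorescence divided by baseline after thallium stimulus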). To be noted: FluxOR thallium flux fluorescence, at 10 µM; stronger effect = higher value, scaled: buffer 0, activator control 100.

For some assays here: Entries with a potency or affinity are not part of this list. Active and inactive are the calls of the source.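 How the source made its calls, unless noted: active means membrane potential signal rise above negative control mean plus 3 SD in both duplicates, also active in the earlier TRPC4 screen; inactive means the rest.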

Sequence of Potassium voltage-gated channel subfamily KQT member 2 (Rattus norvegicus) (O88943 whole entry, looked up): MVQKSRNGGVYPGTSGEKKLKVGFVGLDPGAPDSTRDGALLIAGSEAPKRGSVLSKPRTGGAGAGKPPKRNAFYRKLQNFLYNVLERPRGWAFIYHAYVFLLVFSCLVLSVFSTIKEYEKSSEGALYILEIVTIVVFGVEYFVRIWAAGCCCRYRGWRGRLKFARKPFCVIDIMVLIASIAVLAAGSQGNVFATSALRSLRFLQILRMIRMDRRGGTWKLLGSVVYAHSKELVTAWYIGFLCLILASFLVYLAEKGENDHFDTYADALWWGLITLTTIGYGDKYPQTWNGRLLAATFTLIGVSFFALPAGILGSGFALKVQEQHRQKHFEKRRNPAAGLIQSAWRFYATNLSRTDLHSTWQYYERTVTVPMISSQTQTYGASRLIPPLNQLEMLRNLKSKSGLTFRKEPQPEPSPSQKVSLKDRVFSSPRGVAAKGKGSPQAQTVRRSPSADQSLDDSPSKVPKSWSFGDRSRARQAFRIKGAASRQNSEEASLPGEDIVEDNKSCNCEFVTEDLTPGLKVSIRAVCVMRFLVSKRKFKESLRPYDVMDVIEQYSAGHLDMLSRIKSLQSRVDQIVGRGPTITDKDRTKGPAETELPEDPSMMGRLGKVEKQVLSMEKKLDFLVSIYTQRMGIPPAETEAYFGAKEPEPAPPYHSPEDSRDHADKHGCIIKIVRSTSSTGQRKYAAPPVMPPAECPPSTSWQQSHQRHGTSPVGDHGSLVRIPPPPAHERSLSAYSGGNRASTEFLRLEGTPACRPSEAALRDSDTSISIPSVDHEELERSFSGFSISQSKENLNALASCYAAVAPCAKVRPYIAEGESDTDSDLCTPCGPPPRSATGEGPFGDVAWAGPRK
Sequence of Potassium voltage-gated channel subfamily KQT member 1 (Homo sapiens) (P51787 whole entry, looked up): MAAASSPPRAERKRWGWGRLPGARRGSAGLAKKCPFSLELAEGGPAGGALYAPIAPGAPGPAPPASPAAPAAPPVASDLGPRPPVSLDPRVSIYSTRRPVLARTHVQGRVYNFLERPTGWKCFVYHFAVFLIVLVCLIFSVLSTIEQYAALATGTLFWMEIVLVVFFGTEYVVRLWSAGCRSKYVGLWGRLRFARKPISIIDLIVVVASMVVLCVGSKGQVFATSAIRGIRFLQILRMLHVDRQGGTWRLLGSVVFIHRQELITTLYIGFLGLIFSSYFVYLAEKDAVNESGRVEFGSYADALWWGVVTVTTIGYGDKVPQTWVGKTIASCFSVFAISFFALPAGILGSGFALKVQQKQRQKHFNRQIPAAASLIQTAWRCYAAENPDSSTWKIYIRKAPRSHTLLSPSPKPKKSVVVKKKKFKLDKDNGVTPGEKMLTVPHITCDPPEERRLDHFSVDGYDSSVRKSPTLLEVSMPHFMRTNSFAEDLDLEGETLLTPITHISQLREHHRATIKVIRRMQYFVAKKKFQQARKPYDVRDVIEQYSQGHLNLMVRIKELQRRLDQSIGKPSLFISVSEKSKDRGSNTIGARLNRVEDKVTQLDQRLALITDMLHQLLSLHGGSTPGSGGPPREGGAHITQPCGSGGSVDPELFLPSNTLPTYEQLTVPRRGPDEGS
Sequence of Short transient receptor potential channel 6 (Mus musculus) (Q61143 whole entry, looked up): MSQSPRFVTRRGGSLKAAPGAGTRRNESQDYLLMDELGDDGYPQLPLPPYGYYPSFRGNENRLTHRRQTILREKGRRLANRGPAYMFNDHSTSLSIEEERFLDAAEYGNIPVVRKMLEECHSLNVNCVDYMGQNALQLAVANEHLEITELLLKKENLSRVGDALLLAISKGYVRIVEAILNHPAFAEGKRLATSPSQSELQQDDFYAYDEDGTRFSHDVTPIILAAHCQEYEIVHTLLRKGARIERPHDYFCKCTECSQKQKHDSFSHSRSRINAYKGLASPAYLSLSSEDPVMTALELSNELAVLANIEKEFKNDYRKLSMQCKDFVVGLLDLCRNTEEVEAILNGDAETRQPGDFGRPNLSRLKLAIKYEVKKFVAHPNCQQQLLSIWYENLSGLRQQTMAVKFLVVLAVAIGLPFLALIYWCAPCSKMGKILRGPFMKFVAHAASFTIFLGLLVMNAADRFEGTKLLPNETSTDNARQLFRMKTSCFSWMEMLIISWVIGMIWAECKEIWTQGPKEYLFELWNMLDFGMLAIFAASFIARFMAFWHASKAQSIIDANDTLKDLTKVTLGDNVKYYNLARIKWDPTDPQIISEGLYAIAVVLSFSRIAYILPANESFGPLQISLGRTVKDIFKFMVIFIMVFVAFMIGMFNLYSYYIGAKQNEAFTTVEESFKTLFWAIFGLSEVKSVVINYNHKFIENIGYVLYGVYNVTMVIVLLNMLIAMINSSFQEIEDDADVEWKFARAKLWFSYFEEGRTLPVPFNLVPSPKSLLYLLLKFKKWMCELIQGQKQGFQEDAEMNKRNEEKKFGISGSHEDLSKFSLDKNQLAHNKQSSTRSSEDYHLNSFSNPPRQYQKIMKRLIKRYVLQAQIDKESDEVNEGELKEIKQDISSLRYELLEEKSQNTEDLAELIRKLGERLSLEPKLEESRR
Sequence of Short transient receptor potential channel 4 (Mus musculus) (Q9QUQ5 whole entry, looked up): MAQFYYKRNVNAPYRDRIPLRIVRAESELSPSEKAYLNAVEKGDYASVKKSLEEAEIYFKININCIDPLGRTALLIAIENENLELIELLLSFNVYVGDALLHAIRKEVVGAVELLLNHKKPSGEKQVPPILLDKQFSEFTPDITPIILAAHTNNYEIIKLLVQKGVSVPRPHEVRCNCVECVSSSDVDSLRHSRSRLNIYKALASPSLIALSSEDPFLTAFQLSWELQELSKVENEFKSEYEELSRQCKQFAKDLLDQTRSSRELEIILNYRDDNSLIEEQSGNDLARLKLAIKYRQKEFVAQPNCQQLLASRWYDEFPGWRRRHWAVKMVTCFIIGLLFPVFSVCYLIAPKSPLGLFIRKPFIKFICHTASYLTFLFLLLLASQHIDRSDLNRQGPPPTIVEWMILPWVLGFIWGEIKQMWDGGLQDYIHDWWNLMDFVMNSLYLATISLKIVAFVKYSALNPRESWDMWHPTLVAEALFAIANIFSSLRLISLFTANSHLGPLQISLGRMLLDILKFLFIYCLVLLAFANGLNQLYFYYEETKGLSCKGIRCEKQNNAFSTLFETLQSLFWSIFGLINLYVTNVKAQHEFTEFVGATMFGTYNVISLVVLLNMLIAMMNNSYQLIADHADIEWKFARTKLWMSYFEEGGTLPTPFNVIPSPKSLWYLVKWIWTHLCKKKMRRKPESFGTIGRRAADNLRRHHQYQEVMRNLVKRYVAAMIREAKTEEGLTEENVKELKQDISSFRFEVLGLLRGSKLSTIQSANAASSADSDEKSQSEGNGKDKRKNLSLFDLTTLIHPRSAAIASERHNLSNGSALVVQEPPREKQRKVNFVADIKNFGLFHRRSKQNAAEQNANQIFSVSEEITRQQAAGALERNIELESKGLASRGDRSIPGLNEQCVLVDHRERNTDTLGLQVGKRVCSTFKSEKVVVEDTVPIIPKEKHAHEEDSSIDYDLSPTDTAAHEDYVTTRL

For `CCOC(=O)c1cnc2ccc(Cl)cc2c1NCCN(C)C`, the outcome in [1], in test [2], in test [3], in test [4], in test [5] and in test [6] was inactive. The outcome in test [7], in test [8], in test [9], in [10], in [11] and in test [12] was inactive. In addition, the result in test [13], in test [14], in [15], in [16] and in [17] was inactive.
Consider `CN(C)CCCN(C(=O)CCc1ccccc1)c1nc2ccc(F)cc2s1`, for which the result in test [1], in test [2], in [3], in test [4], in test [5] and in [6] was inactive. The result in test [7], in test [8], in [9], in test [10], in test [11] and in [12] was inactive. Moreover, the result in test [13], in test [14], in test [15], in [16], in [17] and in test [18] was inactive. Moreover, the outcome in test [19] and in test [20] was inactive.
In the case of `C=CCNC(=S)N1CCN(CCN=Cc2c(C)[nH]n(-c3ccc([N+](=O)[O-])cc3)c2=O)CC1`, the outcome in test [1], in test [2], in [3], in test [4], in test [5] and in test [6] was inactive. Also, the result in [7], in [8], in [9], in test [10], in test [11] and in [12] was inactive. The outcome in test [13], in test [14], in [15], in test [16] and in test [17] was inactive.
In the case of `O=C(Cc1ccccc1)Nc1cccc(NC(=O)c2cccs2)c1`, the result in test [1], in [2], in [3], in test [4], in [5] and in test [6] was inactive. Also, the outcome in [7], in test [8], in [9], in test [10], in test [11] and in test [12] was inactive. The outcome in test [13], in test [14], in test [15], in test [16] and in test [17] was inactive.
As for `CCCCCCCCCC[n+]1cccc2c3ccccc3ccc21`, the result in test [1], in test [2], in test [3], in test [4], in test [5] and in [6] was inactive. Moreover, the result in test [7], in [8], in test [9], in [10], in test [11] and in [12] was inactive. Further, the outcome in test [13], in test [14], in test [15], in test [16] and in test [17] was inactive. In test [18], the activation is 245% (active). For the same compound, the potentiation in test [19] is 64% (active); in [20] it was 194% (active).
`O=C(Nc1ccnn1C1CCN(Cc2cc3ccccc3[nH]2)CC1)C1CCOC1` (stereo unspecified): the result in test [1], in [2], in [3], in test [4], in test [5] and in [6] was inactive. Also, the outcome in test [7], in [8], in test [9], in test [10], in test [11] and in [12] was inactive. The outcome in [13], in [14], in test [15], in [16] and in [17] was inactive. For the same compound, in test [18], the activation was 163% (active). The values for the potentiation in test [19] and in test [20] were 53.5% (active) and 180% (active), respectively.
Consider `CN(CCCNC(=O)CCCOc1cc(=O)n(C)c2ccccc12)Cc1ccccc1`, for which the outcome in test [1], in test [2], in test [5], in [6], in test [7] and in test [8] was inactive. In addition, the result in [9], in test [10], in test [11], in test [12], in test [13] and in [14] was inactive. Further, the result in [16], in test [17], in [18], in [19] and in test [20] was inactive. For the same compound, the potentiation in test [3] was 21% (active); in test [4], 14% (active); in [15], 20.2% (active).
